Hits are enriched below; roughly 10% of the tested compounds scored in any of these assays.
Luc counter = Counterscreen for Luciferase (Kinase-Glo TM) Inhibition; Luciferin 4-monooxygenase (Photuris pensylvanica), Q27757; Kinase-Glo luciferase, ATP luminescence, 8 min; Potency, µM (series often up to 38.3 µM), most hits filed as inhibitors; 200,000 compounds, 0.28% hits; AID 1379, 2008; active = well fitted inhibition curve with a large enough effect; inconclusive = small, poorly fitted or top-dose-only effect; also: nearly all actives have a fitted effect of over 60% in size
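Light output from Kinase-Glo luciferase with luciferin and 10 uM ATP in 50 mM imidazole pH 7.2, KCl, MgCl2, Tween 20, BSA; compound pin-delivered, 8-min ambient incubation, then luminescence read.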
PNC inhibitor = High Content Assay for Compounds that inhibit the Assembly of the Perinucleolar Compartment; activity change (PNC), negative = inhibition, % at 10 µM; PC3M PTB-GFP, PNC prevalence imaging, 16 h; stronger effect = lower value; 140,000 compounds, 3.1% hits;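 active = readout at or below -70, meaning at least 70% loss of cells showing the perinucleolar compartment, a nuclear body marking cancer cells; inconclusive = readout between -30 and a set limit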
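PC3M cells stably expressing PTB-GFP, 750–1000 cells/well, treated 16 h at 37 °C with compound (23 nl of library stock), in duplicate. After paraformaldehyde fixation and Hoechst stain, imaged at 20x; PNC prevalence scored by image analysis.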
ALDH1A1 inh = qHTS Assay for Inhibitors of Aldehyde Dehydrogenase 1 (ALDH1A1). Aldehyde dehydrogenase 1A1 (Homo sapiens), P00352. Purified ALDH1A1, NADH fluorescence, propionaldehyde substrate. Potency, µM (highest dose often 75.3 µM), hits mostly inhibitors. 220,000 compounds, 7.3% hits. AID 1030, 2008
LMNA splice mod = qHTS Assay for Modulators of Lamin A Splicing. HeLa LMNA splicing GFP/RFP minigene ratio, 48 h. Potency, µM (top dose mostly 46.1 µM), usual class: inhibitors. 200,000 compounds, 0.01% hits. AID 1487, 2009; active = well fitted inhibition curve with a large enough effect in the signal ratio, with a control signal flat, not every such curve was filed as active; inconclusive = small, poorly fitted or top-dose-only effect, or effect the other way, or a change in a side signal; the % refers to the signal ratio
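S3 HeLa cells stably expressing lamin A-EGFP splicing minigene plus DsRed2, 600 cells/well, 48 h compound exposure at 37C. Laser-scanning cytometry; analysed as GFP (500-530 nm)/RFP (575-640 nm) total intensity ratio; 0.5% DMSO vehicle.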
HPGD block = qHTS Assay for Inhibitors of HPGD (15-Hydroxyprostaglandin Dehydrogenase); purified HPGD, NADH fluorescence kinetic, PGE2 substrate; 150,000 compounds, 4.3% hits; Potency, µM, most hits filed as inhibitors
Target sequence (P15428 whole entry, looked up): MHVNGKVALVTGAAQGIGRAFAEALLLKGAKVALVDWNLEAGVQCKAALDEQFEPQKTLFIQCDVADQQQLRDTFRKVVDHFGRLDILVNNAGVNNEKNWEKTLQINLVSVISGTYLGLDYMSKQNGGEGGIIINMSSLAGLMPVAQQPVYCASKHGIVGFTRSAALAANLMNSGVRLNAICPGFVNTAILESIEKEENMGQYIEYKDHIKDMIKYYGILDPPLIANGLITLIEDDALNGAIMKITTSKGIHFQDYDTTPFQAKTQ
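NADH formation kinetics: reaction with 30 uM PGE2 and 1 mM NAD+ (final), 20 nM enzyme, Tris-HCl pH 8 with Tween 20, after 15 min compound preincubation at room temperature. Fluorescence change, last versus first of five reads.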
IMPase cell inh = qHTS Assay for Identifying the Cell-Membrane Permeable IMPase Inhibitors | inhibition (IP1 accumulation), % at 46.1 µM | AID 901, 2007 | CHO-M1 cells, IP1 accumulation, HTRF TR-FRET ratio | 120,000 tested, under 10 active; active = well fitted curve in the direction sought with a large enough effect in the signal ratio, not every such curve was filed as active; inconclusive = small, poorly fitted or top-dose-only effect, or a change in a side signal; inactive = no such curve, though single readings can be large or run the other way; the % refers to the signal ratio;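 also: cells stimulated with carbachol in lithium chloride buffer; higher means more IMPase inhibition seen as more IP1 and lower FRET ratio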
Target sequence (P97697 whole entry, looked up): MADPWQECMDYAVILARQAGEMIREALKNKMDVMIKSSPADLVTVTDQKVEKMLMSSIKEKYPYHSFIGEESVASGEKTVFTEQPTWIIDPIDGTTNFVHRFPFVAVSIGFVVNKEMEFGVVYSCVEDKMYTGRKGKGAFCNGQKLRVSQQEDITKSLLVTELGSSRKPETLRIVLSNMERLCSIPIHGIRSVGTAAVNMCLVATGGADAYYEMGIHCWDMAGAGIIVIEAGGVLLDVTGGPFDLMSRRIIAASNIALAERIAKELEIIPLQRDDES
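Elevated IP1 in lysates lowers TR-FRET signal (665/620 ratio and 620 channel reported). Cells were CHO-M1, given carbachol (50 uM as added) plus 50mM LiCl, pH 7.4, 30 min, 37C; compounds titrated up to 46 uM; AC50 by Hill equation.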
Numbers stand for hits; – = inactive; ? = inconclusive; · = not tested or not shown; ! = not confirmed by another sample; [ ] = dose if it differs, or a comment. Unless noted, calls follow the shape of the dose curve; as a rule, active = well fitted inhibition curve with a large enough effect (not every such curve was filed as active); inconclusive = small, poorly fitted or top-dose-only effect, or another doubt; inactive = no such curve, though single readings can be large or run the other way.

SMILES	Luc counter	PNC inhibitor	ALDH1A1 inh	LMNA splice mod	HPGD block	IMPase cell inh
Cc1nc(NCCCO)c(C#N)c2c1COC(C)(C)C2	·	-122	?	–	·	–
CCOC(=O)c1c(NC=O)sc2c1CCC2	–	–	–	–	–	–
OC[C@H]1O[C@@H](n2cnc3c(NC4CCCC4)ncnc32)[C@H](O)[C@@H]1O	–	-114.6	–	–	–	·
CCCCC(CC)C/C=C1\CC(C(=O)OCC)Oc2ccccc21 (stereo not given) (tested in a mixture with another compound)	–	·	–	·	–	·
CCOCCCNC(=O)C(C)NS(=O)(=O)c1ccc(C)cc1 (stereo not given)	–	-89.7	?	–	?	–
CSC(SC)=C(C#N)C(=O)c1ccccc1	·	·	22µM	?	·	·
COc1ccc(Cc2nnc(N)s2)cc1OC	–	–	28.2µM	–	31.6µM	–
[C-]#[N+]/C(C#N)=C\c1cc(C(C)(C)C)c(O)c(C(C)(C)C)c1	–	·	–	·	–	·
CCCCc1ccc(NC(=O)C2CCCO2)cc1 (stereo not given)	–	–	–	–	15.8µM	–
CCCn1c(SCC(=O)c2ccc3c(c2)NC(=O)CO3)nc2ccccc21	–	–	3.2µM	?	–	·
CCN(CC)S(=O)(=O)c1ccc(N2CCCC2)c(NC(=O)c2ccc(OC)cc2OC)c1	–	·	?	·	·	·
O=C(Nc1nc2n(n1)C(c1ccccc1)C=C(c1ccccc1)N2)c1ccccc1 (stereo not given)	·	·	·	·	·	–
Cc1ccc(N2CC(NC(=O)c3ccc(S(=O)(=O)N(C)C)cc3)CC2=O)cc1C (stereo not given)	·	·	·	–	·	·
COc1ccccc1NC(=O)C1=C(C)NC(SCC(=O)c2ccccc2)=C(C#N)C1c1ccco1 (stereo not given)	–	?	14µM	–	?	–
O=C1OC(Nc2ccc(F)cc2F)c2ccccc21 (stereo not given)	–	–	–	–	–	–
CC(C)n1c(=S)[nH]c2scc(-c3cccs3)c2c1=O	·	·	12.6µM	·	·	·
CC1=C(/C=C/C(C)=C/C=C/C(C)=C\CO)C(C)(C)CCC1	·	·	25.1µM	·	·	·
Cc1nn(C)c(C)c1NC(=O)c1ccnn1C	–	–	18µM	–	–	–
Cc1ccc(N(CC(=O)NCc2cccs2)S(=O)(=O)c2cccs2)cc1	–	-83	?	–	–	–
Cc1ccc(N2CCN(C(=O)c3ccccc3)CC2)c(C)c1	–	–	–	–	–	–
C[C@@H]1CCC2[C@](C)(CO)[C@@H](O)CC[C@]2(C)[C@]12CCC(CO)(CCO)O2 (stereo not given in full)	–	·	–	·	–	·
Cc1ccc(CSc2nnc(-c3ccc(NS(=O)(=O)c4ccccc4)cc3)o2)cc1	–	–	–	?	–	–
Cc1ccc(C(=O)NC(C)c2ccccc2)o1 (stereo not given)	–	–	?	–	22µM	–
O=C(O)c1ccc(N/N=C/c2ccc(C(F)(F)F)cc2)cc1	–	·	?	–	·	·
O=C1C(SCCO)=C(SCCO)C(=O)c2ccccc21	–	·	17.8µM	?	2.82µM!	–
SMILES	Luc counter	PNC inhibitor	ALDH1A1 inh	LMNA splice mod	HPGD block	IMPase cell inh
CC(C)(C)NC(=O)CSc1nnc(-c2ccncc2)o1	–	?	–	–	–	·
O=C1Nc2cc(C(=O)N3CCc4ccccc4C3)ccc2S/C1=C\c1ccccc1	–	–	?	?	16µM	·
Cn1c(=S)c2[nH]c(SCCN3C(=O)c4ccccc4C3=O)nc2n(C)c1=O	–[7.66 µM]	·	–[13.5 µM]	·	–	·
Cc1ccc(-n2nc(C)c3c(C(=O)Nc4ccc(Br)c(C)c4)cc(C)nc32)cc1	·	·	·	–	·	·
COc1ccc(Cn2ccnc2SCC(=O)NCc2ccccc2)cc1	·	·	·	–	·	·
Cc1ccc(-c2[nH]c3ccccc3c2SCCNC(=O)c2cc3ccccc3oc2=O)cc1	–	–	–	–	–	·
CCOC(=O)c1ccccc1NC(=O)CSc1nccn1C	–	-100.0	–	–	–	–
Cc1c(Cl)c(=O)oc2cc(OCC(=O)NCc3cccs3)ccc12	–	-108	?	?	?	·
CC(C)(C)OC(=O)N1CCC(c2c(C(=O)N3CCN(Cc4ccccc4)CC3)cnn2-c2cccc(Cl)c2)CC1	·	·	·	–	·	·
O=C(c1ccc(C(=O)N2CCOCC2)s1)N1CCOCC1	–	–	–	–	20µM	–
O=C(CCNc1ccccc1)c1cccc([N+](=O)[O-])c1	·	–	?	–	·	–
COc1ccc(C)cc1NS(=O)(=O)c1cccc2nonc12	–	–	14µM	–	–	–
Cc1cn2c(=O)c3ccccc3nc2n2c(=O)c3ccccc3nc12	–	·	–	·	–	·
Cc1cccc(N2CCN(C(=O)c3ccc(NC(=O)C4CCCO4)cc3)CC2C)c1 (stereo not given)	–	–	–	–	–	–
Cc1cc2nnc(SC3CCCCN(C(=O)c4ccc(F)cc4)C3=O)n2c2ccccc12 (stereo not given)	–	–	18µM	–	?	–
CCOC(=O)c1ccc(/C=C2/C=C(c3ccccc3)N(c3ccc(Cl)c(C(=O)O)c3)C2=O)cc1	–	–	11.2µM	?	–	·
O=C(/C=C/c1ccc(S(=O)(=O)N2CCOCC2)cc1)NC(=S)Nc1ccc(Cl)cc1Cl	–	·	1.1µM	?	·	·
COc1ccc(OCC(=O)Nc2nccs2)cc1	10µM	·	–	·	·	·
CNc1cccccc1=S	–	–	10µM	–	28.2µM	–

Source: PubChem (National Center for Advancing Translational Sciences (NCATS))
